About 83,000 compounds went through this panel and 20% of them were active in at least one assay; those are over-represented in the sample as a whole.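 The test compound was applied at a single concentration to cells in 96-well plates for 48 hours, and percent growth was recorded.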 Calls of active or inactive are those of the source. Rule for the calls: active = growth percent below 10; inactive = the rest.

The subject of this assay is MDA-MB-468 breast. Description: NCI-60 one-dose screen, 48 h (100 = growth as untreated, 0 = no growth, -100 = all killed). As to conditions: 10 µM unless noted.
Consider `CC(C)c1ncc([N+](=O)[O-])n1C`, for which the growth is 104% (inactive). The figure for `COc1ccc(/C=C/C(C)=N/OCC(=O)O)cc1` is 95.6% (inactive); for `Fc1c[c-]c(-c2ccccn2)c(F)c1.Fc1c[c-]c(-c2ccccn2)c(F)c1.[Cl][Pt+].[Cl][Pt+].c1ccc([PH+](C[PH+](c2ccccc2)c2ccccc2)c2ccccc2)cc1` it is -2.28% (active). The figure for `O=S(=O)(NCCCNc1cc(-c2c(-c3cccc(O)c3)nc3sccn23)ccn1)c1cccc2ccccc12` is 38.3% (inactive).

Consider `O=C1NC(=O)C(c2coc3cc(Br)ccc23)=C1c1c[nH]c2ccccc12`, for which the growth is 3.29% (active). The figure for `COc1ccc(-c2n/c(=C\c3c(O)[nH]c4ccc(OC)cc34)cc3c2=Nc2ccccc2-3)cc1` is -46.8% (active); for `CCC(=O)OCc1ccc(OC)cc1` it is 87.3% (inactive). For `COc1cccc2cc(-c3cc4ccccc4[nH]3)/c(=N\NC(=O)c3ccc(Cl)cc3)oc12`, the growth was -2.01% (active). With `Cc1ccc(-c2nnc(COc3ccc(-c4nnc(N)s4)cc3)o2)cc1` the figure was 72.7% (inactive); with `CCN(CC)c1cc2oc3cc(N)cc(=N)c-3nc2cc1C`, 38.3% (inactive); with `Cc1ccc2[nH]c(=O)c3c(c2c1)OC(N)=C(C#N)C31c2cc(Br)ccc2-c2ccc(Br)cc21`, 55.4% (inactive). The figure for `NCCOc1ncccc1/C=C1\c2ccccc2-c2ccc(C(F)F)cc21` is 85.5% (inactive); for `N#Cc1c(-c2ccc(F)cc2)c(C#N)c2c(C#N)c(N)nn2c1N` it is 83.5% (inactive). With `COc1c(OCCCN2CCOCC2)ccc2c3n(c(=NC(=O)c4cnc(N)nc4)nc12)CCN3` the figure was -23.5% (active). `CCOC(=O)C1=C(C)NC(=O)NC1c1cc(=O)oc2ccc(C)cc12` (stereo not given): the growth was 106% (inactive).

`COc1ccc2c(c1)c(-c1noc(-c3cn(C)c4ncc(F)cc34)n1)cn2C`: the growth was 73.5% (inactive). With `COc1cc(Cl)c(C)cc1NC(=O)c1cc2ccccc2cc1O` the figure was -8.5% (active); with `Brc1cc(-c2cc(-c3ccc4c(c3)OCCO4)[nH]n2)cs1`, 12% (inactive). For `COc1cccc(-c2nc3sccn3c2-c2ccnc(NCCNS(=O)(=O)c3ccc(F)cc3)c2)c1`, the growth was 19.2% (inactive). The figure for `COc1ccc(C2c3sc4c(F)cccc4c3Oc3nc[nH]c(=O)c32)cc1` (stereo not given) is 54.6% (inactive). With `Nc1ncc(-c2ccc3ncnc(Nc4ccc(F)c(Cl)c4)c3c2)cn1`, the growth is -22.3% (active).

As to `C=CC(C)C(C)(C)O` (stereo not given), the growth is 106% (inactive). The figure for `CCN(CC)CCN(CCN(CC)CC)c1ccccc1` is 92% (inactive). With `COc1ccc(Nc2ncc(C(N)=O)c(NCCCNC(=O)C3CCC3)n2)cc1` the figure was 33.1% (inactive); with `CCCCCC(=O)Oc1ccc(/C(=C(\C)c2ccccc2)c2ccc(OCCN3CCCCC3)cc2)cc1`, 75.7% (inactive); with `O=C(NCCNc1nccc(-c2c(-c3cccc(O)c3)nc3sccn23)n1)c1ccc(N2CCOCC2)c(C(F)(F)F)c1`, 50.2% (inactive).

In the case of `COc1cc(/C=C2\CN(S(=O)(=O)c3ccc(C)cc3)C/C(=C\c3cc(CN4CCCC4)c(O)c(OC)c3)C2=O)cc(CN2CCCC2)c1O`, the growth was -11.9% (active). Regarding `COc1cc2c(=O)n(CCCn3ccnc3)c3c4cc5c(cc4ccc3c2cc1OC)OCO5`, the growth was -37.3% (active). The figure for `Cc1ccc(OCCCCCCNCCO)c(C)c1` is -15.9% (active). With `CNC(=O)c1cc(N2CCc3cc(NC(=O)Nc4ccc(N5CCN(C)CC5)c(C(F)(F)F)c4)ccc32)ccn1` the figure was 77.9% (inactive); with `CC(C)=CC(=O)OCC(=O)O[C@@H]1C[C@]2(C(C)C)O[C@@]1(C)[C@@H]1CC[C@@H](C)[C@H]1[C@@H]2OC(=O)/C=C/c1ccccc1`, 64.3% (inactive). `C[C@@H](O)[C@H]1C(=O)N2C(C(=O)O)=C(SCCN=CN)C[C@H]12`: the growth is -48.1% (active). The figure for `Clc1ccc2c(c1)N(CCCN1CCCC1)c1ccccc1S2` is 16.4% (inactive); for `CCCCC/C=N/Nc1nc(C)cc(=O)[nH]1` it is 105% (inactive); for `CCN(CC)CC(C)(C)C(=O)/C=C/c1ccccc1` it is -15.2% (active). The figure for `Cc1nn(-c2ccccc2)c2nc(C)n(-c3ccc(Br)cc3)c(=O)c12` is -5.99% (active); for `CCN(CC)CCN1C(=O)c2c(c(C)c3c(oc4cc(O)ccc43)c2C)C1=O` it is 96.3% (inactive). The figure for `Cc1cc(N2CCN(c3ccnc4cc(Cl)ccc34)CC2)nc(N2CCOCC2)n1` is 68.7% (inactive); for `CC1=C(C(=O)OCC2CCN(C(=O)OC(C)(C)C)CC2)[C@H](c2cccc(C#N)c2)C2=C(CC(C)(C)CC2=O)N1` it is 59.9% (inactive). With `O=c1cc(N2CCOCC2)oc2c(-c3ccc4c(c3)OCCO4)csc12`, the growth is -4.24% (active).

The values are drawn from PubChem BioAssay (NCI).
